Source: PubChem (National Center for Advancing Translational Sciences (NCATS))
Lassa entry inh: Lassa virus entry inhibition | Lassa virus pseudotype entry inhibition, cell reporter | Potency, µM (titrated, usually from 37.9 µM), for the others: at the highest dose activity change, negative = inhibition, hits mostly inhibitors | 300,000 tested, 1.2% active | AID 540256; calls by dose curve; tested in HEK293 cells; note: potency is the fitted concentration of half-maximal effect; nearly all actives have a fitted effect of over 50% in size
Vaccinia Venus: vaccinia inhibition (Venus reporter) | Vaccinia virus Venus reporter expression, fluorescence | Potency, µM (titrated, usually from 36.5 µM), for the others: at the top dose activity change, negative = inhibition, usual class: inhibitors | 330,000 tested, 0.46% active | AID 720580; calls by dose curve; tested in A549 cells; note: potency is the fitted concentration of half-maximal effect; nearly all actives have a fitted effect of over 30% in size
FMDV inh: foot and mouth disease virus antiviral activity. FMDV antiviral cell-based qHTS. 410,000 tested, 1.2% active. Potency, µM (doses to about 57.9 µM), without a hit: at the highest dose activity change, negative = inhibition, usual class: inhibitors. AID 1159524; calls by dose curve; tested in HEK293T cells; note: read-out not given here; potency is the fitted concentration of half-maximal effect; nearly all actives have a fitted effect of over 45% in size
Marburg entry inh: inhibitors of Marburg virus binding or cell entry | Marburg virus pseudotyped entry inhibition, cell reporter | Potency, µM (titrated, usually from 37.8 µM), without a hit: at the top dose activity change, negative = inhibition, hits mostly inhibitors | 300,000 tested, 1.8% active; calls by dose curve; tested in HEK293 cells; note: potency is the fitted concentration of half-maximal effect
VACV mCherry inh: inhibitors of vaccinia virus infection (mCherry reporter signal). Vaccinia virus mCherry reporter infection, fluorescence. Potency, µM (doses to about 36.5 µM), for inactives: at the top dose activity change, negative = inhibition, usual class: inhibitors. 310,000 tested, 0.63% active; calls by dose curve; tested in A549 cells; note: potency is the fitted concentration of half-maximal effect; nearly all actives have a fitted effect of over 35% in size
HCMV antiviral: inhibitors of human cytomegalovirus. HFF cells, HCMV-luciferase reporter, 72 h; active compounds read low. activity change, negative = inhibition, % at 57.5 µM. 410,000 tested, 4.5% active. AID 1259415; in the data active = activity change below about -60%; inconclusive = no clear call, values can overlap the other calls; inactive = above about -39%
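Cell-based, HFFs, 1000 cells/well, 16 h 37C; cpds in DMSO + HCMV-luc, MOI 1 PFU/cell; 72 h 37C; OneGlo luminescence after 5 min RT; norm. to buffer vs Salinomycin 10uM.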
Numbers without * were called inactive; i = inactive; ? = inconclusive; / = no result given; [ ] = remark or other dose. Sampled rows, rich in hits. Any-hit rate of the full collection: about 6.5%. % is set by controls: 0 for no effect and ±100 for the full control effect.

SMILES	Lassa entry inh	Vaccinia Venus	FMDV inh	Marburg entry inh	VACV mCherry inh	HCMV antiviral
COCCc1nn2c(=O)cc(COC(=O)c3ccc4c(c3)OCO4)nc2s1	3.2%[46.1 µM]	-10.1%	-6.5%	/	-16.9%	-13.3
CCCOc1ccc(NC(=O)CC2C(=O)Nc3ccccc3N2CC(=O)N2CCCC2)cc1 (centres undefined)	/	/	-10.8%	/	/	-60.4*
Cc1ccc(NC(=O)COc2ccc(-c3nn(C)c(=O)c4ccccc34)cc2)cc1	-6.4%[46.1 µM]	?	?	-19.4%[46.1 µM]	?	-6.9
N#C/C(=C\c1ccncc1)c1ccccn1	-26.3%	-23.7%	-4.6%	?	-26.1%	-78.2*
Nc1ncnc2c1ncn2C1CCCO1 (centres undefined)	?	-3.3%	-21.6%	?	-25.9%[87.9 µM]	-73.5*
CN1CCC(=C2c3ccccc3C=Cc3ccccc32)CC1	8.2µM*	-9.2%	?	7.08µM*	i	30.7
CN(Cc1ccc(Cl)c(Cl)c1)C(=O)C1CSC2(C)CCC(=O)N12 (centres undefined)	/	/	-17.5%	/	/	-82.2*
CCn1c(-c2ccc(N)cc2)nc2ccccc21	/	-14.4%	15.6%	/	i	161.0
Cc1c(C(=O)OCc2ccccc2)[nH]c2c1C(=O)CC(c1ccc(Cl)cc1)C2 (centres undefined)	-10.4%[46.1 µM]	-6.6%[7.34 µM]	-11.1%	-29.6%[46.1 µM]	-5.9%[7.34 µM]	-68.8*
CC12CCC(C/C1=N\OC(=O)c1ccc(F)cc1)C2(C)C (centres undefined)	1.0%	/	-2.5%	0.5%	/	-6.2
CC(C)C(=O)N1CCC[C@@H]1c1noc2ccccc12	/	/	/	/	/	-15.5
CCn1cc(C(=O)O)c(=O)c2cc(F)c(N3CCN(S(=O)(=O)c4ccc(NC(=O)OC)cc4)CC3)cc21	-3.9%	-4.5%	-22.4%	?	-10.0%	-63.0*
COc1ccc(C(=O)c2c(C)oc3ccc(O)c(CN4CCOCC4)c23)cc1	?	/	17.3%	20.6µM*	/	-33.5
CCOC(=O)/C=C/c1ccc2c(c1)S(=O)(=O)N(C1CCCC1)[C@H]2CC(=O)OCC	/	-25.3%	/	/	-5.8%	/
CC(=O)Nc1ncc([N+](=O)[O-])s1	/	/	/	/	/	7.1
COc1ccc(/C=N/Nc2nncc3ccccc23)cc1	?	-7.1%	3.55µM*	?	-4.3%	98.1
CCc1nc2cc(C(=O)N(C)C3CCOC3)cc(NC(=O)c3ccccc3OC)c2n1C (centres undefined)	/	-15.9%	2.3%	/	-19.3%	/
CCOc1ccc(NC(=O)Cn2c(=O)cc(C)c3c(C)nn(-c4cccc(Cl)c4C)c32)cc1	0.1%[46.1 µM]	-10.9%	-9.5%	/	i	9.9
COCC(=O)N1[C@H](CO)[C@@H]2c3ccccc3N(C(=O)c3ccccc3F)C[C@@H]21	/	/	/	/	/	-11.8
C=CCC[C@H](Cc1ccc(F)cc1)C(=O)OC[C@@H](Cc1c[nH]c2ccccc12)NC(=O)[C@@H](CC=C)CC(=O)N(CCO)Cc1ccccc1	/	11.2µM*	?	/	12.6µM*	39.5
Cc1ccc(S(=O)(=O)N[C@@H](Cc2ccccc2)C(=O)CCl)cc1	4.61µM*	?	31.6µM*	10.3µM*	-14.3%	21.3
Cc1cc(C)cc(C(=O)C[n+]2cccc(Br)c2)c1	/	-13.6%	/	/	i	/
CC12CCC(=O)N1C(C(=O)NNC(=O)c1ccccc1Cl)CS2 (centres undefined)	/	/	-9.5%	/	/	-90.4*
O=S1(=O)CCOC[C@H](c2ccccc2)N1Cc1ccc(Cl)cc1Cl	/	-19.6%	/	/	i	/
CC1(C)C2CCC(C2)C1(C)NC(=O)CNCC1CCCCC1 (centres undefined)	-13.5%[46.1 µM]	-29.1%	-13.1%	8.91µM*	i	-24.7
SMILES	Lassa entry inh	Vaccinia Venus	FMDV inh	Marburg entry inh	VACV mCherry inh	HCMV antiviral
CC1CCN(c2ccc(NC(=O)c3ccc([N+](=O)[O-])o3)cc2)CC1	?	10µM*	-14.5%	?	11.2µM*	-97.5*
CNC(=O)/C(C#N)=C/c1c(N2CCN(C)CC2)nc2c(C)cccn2c1=O	/	/	-8.0%	/	/	15.5
COc1cc(CNC(=O)c2ccc3c(c2)c(C)c(C)n3Cc2cccc(C)c2)cc(OC)c1OC	3.2%[46.1 µM]	-4.0%	0.0%	/	-25.4%	-86.7*
O=C1N=C2C=CC=CC2N1C1CCN(CCCC(c2ccc(F)cc2)c2ccc(F)cc2)CC1 (centres undefined)	/	/	/	-22.3%	/	/
CNC(=O)[C@H]1O[C@@H](n2cnc3c(NCc4ccc(N)cc4)ncnc32)[C@H](O)[C@H]1O	/	/	/	40.9%	/	/
CC(c1ccco1)N(C(=O)C12CC3CC(CC(C)(C3)C1)C2)c1ccccn1 (centres undefined)	11.2µM*	-3.2%	15.7%	?	/	28.8
Cc1ccc2nc(-c3ccccn3)[nH]c2c1	6.31µM*	-7.4%	-39.5%	?	-11.5%	7.1
Clc1nc2ccccc2cc1/C=N/Nc1nc2ccccc2[nH]1	?	-19.2%	4.4%	-5.7%	-17.9%	160.6
Cc1ccc(NC2=C(N3CCCCC3)C(=O)c3ccccc3C2=O)cc1	?	-13.9%	/	?	i	-103.2*
CCOC(=O)c1nc(S(C)(=O)=O)ncc1Cl	-34.4%	0.0%	/	?	i	-70.2*
c1ccc(-c2csc(=Nc3cccnc3)n2CC2CCCO2)cc1 (centres undefined)	1.1%	-9.0%	-21.5%	?	-12.3%	-35.8
COc1cc(SC)ccc1C(=O)Nc1ccc(Br)cn1	/	/	-93.2%	/	/	-83.2*
CC(C)C1=C2OC(N)=C(C#N)C(C#N)=C2[C@H](C)CC1	/	/	/	-1.3%	/	/
COc1ccc2nc(C)cc(SCC(=O)N/N=C/c3ccc(O)c(O)c3)c2c1	-5.8%[46.1 µM]	-6.5%	?	?	-25.9%	?
Cc1ccc(-n2nc3ccc(NC(=S)NC(=O)/C=C/c4ccco4)cc3n2)cc1	?	-8.2%	9.5%	25.1%	-10.0%	-68.4*
CCc1cc2c(nc1CC)CCN(CC/C(C)=N/O[C@H](C)c1cn([C@H](CO)Cc3ccccc3)nn1)C2	/	/	/	-27.1%[14.2 µM]	/	/
Cc1noc2ncnc(Sc3ccc(Br)cc3)c12	?	-16.9%	?	?	i	-106.2*
CCc1ccc(S(=O)(=O)/N=C2\C=C(NS(=O)(=O)c3ccccc3)C(=O)c3ccccc32)cc1	/	/	71.1%	/	/	-36.1
Cc1cccc(NC(=O)CSc2nncn2C)c1	20.7%[46.1 µM]	-3.1%	0.5%	-4.5%[46.1 µM]	11.9%	5.8
CCOC(=O)c1sc2ccccc2c1S(=O)(=O)Nc1c(C)cccc1C	2.2%[46.1 µM]	3.2%	42.5%	/	-3.4%	-13.0
COc1ccccc1C(=O)Nc1ccc(C(=O)OCc2cc(=O)n3nc(C4CC4)sc3n2)cc1	8.3%[46.1 µM]	-16.2%	-20.7%	/	-15.6%	-18.7
COc1cc(C(=O)O/N=C(\N)c2ccccn2)cc(OC)c1OC	/	/	59.4%	/	/	0.8
COc1cccc(/C=N/Nc2nccnc2Cl)c1O	2.06µM*	?	12.6µM*	1.64µM*	1.26µM*	-96.4*
